# Reference: PubChem BioAssay (EPA / NIEHS)
# Where “and” joins values, the source holds several entries; their conditions need not be identical. Equal entries are not always repeated. Calls of active or inactive are those of the source. Rule for the calls: active = hit-call score of the fitted dose curve at least 0.9, where 1 is the maximum; inactive = score below 0.9.
# Assay: ATG_EGR_CIS: Attagene CIS-FACTORIAL HepG2 Assay for human Early Growth Response 1 (EGR1) (AID 2282938)
# Conditions: HepG2 Attagene CIS-FACTORIAL EGR reporter mRNA; actives raise or lower the signal
# Procedure: ATG_CIS is a cell-based, multiplexed-readout assay that uses HepG2, a human liver cell line, with measurements taken at 24 hours after chemical dosing in a 24-well plate.ATG_EGR_CIS is one of 52 assay component(s) measured or calculated from the ATG_CIS assay. It is designed to make measurements of mRNA induction, a form of inducible reporter, as detected with fluorescence intensity signals by Reverse transcription polymerase chain reaction (RT-PCR) and Capillary electrophoresis technology.Data from the assay component ATG_EGR_CIS was analyzed into 1 assay endpoint. This assay endpoint, ATG_EGR_CIS, was analyzed with bidirectional fitting relative to DMSO as the negative control and baseline of activity. Using a type of inducible reporter, measures of mRNA for gain or loss-of-signal activity can be used to understand the reporter gene at the transcription factor-level as they relate to the gene EGR1. Furthermore, this assay endpoint can be referred to as a primary readout, because this assay has produced multiple assay endpoints where this one serves a reporter gene function. To generalize the intended target to other relatable targets, this assay endpoint is annotated to the dna binding intended target family, where the subfamily is zinc finger.
# Human liver HepG2 cells are transiently transfected with multiple reporter transcription units (MRTUs) in 6-well plates using FuGene 6 reagent (Roche; 3 ml FuGene/1 mg DNA). The MRTU constructs are regulated by a cis-regulating element (promoter). […] A major difference between the CIS and TRANS system is that in CIS activities of endogenous TFs are measured, whereas the TRANS assay evaluates changes in activities of exogenous, chimeric NR-Gal4 proteins. […] At the end of 24 hour incubation, total RNA was isolated using TriZol reagent (Invitrogen). The isolated RNA is then reverse-transcribed using oligo(dT) primer and Mo-MLV reverse transcriptase (Invitrogen) with DNAse I (Ambion) treatment for 30 min. The one-tenth of the produced cDNA was amplified by PCR using Taq DNA polymerase (Invitrogen) and two reporter sequence-specific primers. The PCR products were fluorescently labeled by primer extension with 6-arboxyfluorescein (6-FAM) 5'-labeled reporter sequence-specific primer (2 min at 95 C, 20 s at 68 C and 10 min at 72 C) and these products were digested with 5U of HpaI (New England Biolabs) for 2h at 37 C. The fragments were purified using Qiaquick PCR columns (Qiagen), analyzed on an ABI 3130xL genetic analyzer (Applied Biosystems) with peak positions identified by using a set of X-rhodamine (ROX)-labeled MapMarker1000 molecular weight standards (BioVentures). The raw capillary electrophoresis data was processed using Attagraph software (Attagene).
SMILES,outcome,AC50
OC(c1ccc(Cl)cc1)(c1ccc(Cl)cc1)c1cccnc1,inactive,
CC(C)C(C)(N)C#N (stereo not given),inactive,
c1ccc(-c2cccc(-c3ccccc3)c2)cc1,inactive,
C[CH2][Hg][S]c1ccccc1C(=O)O,,3.71 µM (active)
CC(C)O.CC(C)O.OCCN(CCO)CCO.OCCN(CCO)CCO.[Ti],inactive,
O=C(CCl)NCO,inactive,
NC(=O)c1ccc(N)nc1,inactive,
C=C(C)[C@@H]1CC=C(C=O)CC1,inactive,
Brc1ccc(Oc2c(Br)cc(Br)cc2Br)c(Br)c1,inactive,
Nc1cccnc1,inactive,
CCOP(=O)(OCC)SCCSCC,inactive,
O=c1oc2ccccc2c(O)c1C(CC(O)c1ccc(-c2ccc(Br)cc2)cc1)c1ccccc1 (stereo not given),,41.1 µM (active) and 17.8 µM (active)
CC(C)=CC1C(C(=O)OCc2cccc(Oc3ccccc3)c2)C1(C)C (stereo not given),inactive,
CC[N+](CC)(CC)CC,inactive,
CC(C)N(C(=O)CCl)c1ccccc1,inactive,
O=NN1CCOCC1,inactive,
O=C(O)CC(O)(CC(=O)O)C(=O)O,inactive,
N#Cc1cccnc1,inactive,
C=C(C)C(=O)OCCCCOC(=O)C(=C)C,inactive,
C=CC(=O)[O][Sn]([CH2]CCC)([CH2]CCC)[CH2]CCC,,0.412 µM (active)

SMILES,outcome,AC50
CCOC(=O)CCN(SN(C)C(=O)Oc1cccc2c1OC(C)(C)C2)C(C)C,inactive,
c1cc[c]([Sb]([c]2ccccc2)[c]2ccccc2)cc1,inactive,
Cc1cc(SCc2sc(-c3ccc(C(F)(F)F)c(F)c3)nc2C)ccc1OCC(=O)O,,26.3 µM (active)
CCCCOC(C)=O,inactive,
Cc1cc(Cl)ccc1N,inactive,
Cc1ccc2nc3sc(=O)sc3nc2c1,inactive,
CC(c1ccccc1)(c1ccc(O)cc1)c1ccc(O)cc1,,12.3 µM (active)
O=C(N[C@H]1CN2CCC1CC2)c1ccc2c(c1)OCCO2,inactive,
CC(C)[C@H](C(=O)OC(C#N)c1cccc(Oc2ccccc2)c1)c1ccc(OC(F)F)cc1 (stereo not given in full),inactive,
Nc1ccc(N)cc1,inactive,
CCCCCCCCCCBr,inactive,
CCCCCCCCCCCCCl,inactive,
OCCCCO,inactive,
CCCCCCCCCCCCN(C)C,,53.9 µM (active)
CCCCCCCCCCCCCCC(Br)C(=O)O (stereo not given),,146 µM (active)
CC(C)CP(=S)(S)CC(C)C,inactive,
CCOc1cc(C=O)ccc1O,inactive,
C=CCc1ccccc1O,inactive,
C#CCO,inactive,
NC(=O)CCl,inactive,
